This is part of a sample that, as a whole, favours compounds with a hit. Of some 83,000 tested, about 20% had one in any assay.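 Each cell line was grown in a 96-well plate and treated with one concentration of compound for 48 hours. Values below 10 were considered active.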 Unmarked numbers belong to inactive results. Activity calls are given as the source filed them.

This experiment concerns MDA-MB-468 breast. In words: NCI-60 one-dose screen, 48 h (100 = growth as untreated, 0 = no growth, -100 = all killed). The conditions noted are these: 10 µM unless noted.
Turning to `COc1cc2c(c(O)c1Br)C(=O)c1c(O)cc(C[C@H](C)O)cc1[C@H]2[C@H]1c2cc(C[C@H](C)O)cc(O)c2C(=O)c2c1cc(OC)c(Br)c2O`, the growth is -14.5% (active).

As for `COc1cc(-c2cc(/C=C/C(=O)c3ccc(N)cc3)[nH]n2)cc(OC)c1OC`, the growth is -47.7% (active).

In the case of `COc1ccc(/C=C\c2cc(OC)c(OC)c(OC)c2)cc1OC(=O)c1cccc(Cn2cc(CCOC(=O)c3cccc(Cn4nnc5c4C(=O)c4ccccc4C5=O)c3)nn2)c1`, the growth is 5.62% (active).

For `CCN(C(=O)c1cc2ccccc2[nH]1)[C@H]1CCC[C@@H](NCc2ccc(OC)cc2)C1`, the growth is 80.7%.

Turning to `CC(C)CC(=O)C(CCc1ccccn1)C(C)C` (stereo not given), the growth was 109%.

With `COc1cc(/C=C/c2cc(/C=C/c3ccc(O)c(OC)c3)n(-c3ccc(Cl)cc3)c(=O)n2)ccc1O`, the growth was 76.4%.

Turning to `Cc1ccc(S(=O)(=O)Nc2sccc2-c2nc(-c3ccccc3)no2)cc1`, the growth was 97.7%.

`Cc1ccc(C(O)C2=CC(=O)c3ccccc3C2=O)cc1` (stereo not given): the growth is 96.5%.

With `COc1cc(-c2cc(/C=C/C(=O)c3ccc(Cl)c(Cl)c3)[nH]n2)cc(OC)c1OC`, the growth is 7.24% (active).

Take `COc1cccc(/C=C/C(=O)c2sc(Nc3ccc(O)cc3)nc2C)c1`: the growth was 97.2%.

Consider `COc1ccc2c(c1)c1nc3cc(C)c(C)cc3nc1n2CCN(C)C`, for which the growth is -2.58% (active).

With `COc1ccc(/C=C\c2cc(OC)c(OC)c(OC)c2)cc1OCC(=O)Nc1nc2ccccc2s1`, the growth is 9.63% (active).

On to `C(=C\c1c[nH]c2ccccc12)/c1ccc2ccccc2n1`, for which the growth was 68.5%.

For the compound `COc1ccc(S(=O)(=O)NCCNc2nccc(-c3c(-c4cccc(F)c4)nc4sccn34)n2)cc1`, the growth was 23.3%.

As for `COc1ccc(-c2nc3ncccn3c2-c2nnc(-c3ccsc3C)o2)cc1`, the growth was 86.1%.

As to `NC(=O)CC(NC(=O)COc1ccc(Cl)cc1Cl)C(=O)O` (stereo not given), the growth is 108%.

In the case of `Cc1ccc2nc3[nH]c(=O)[nH]c(=O)c3c(N)c2c1`, the growth was 88.3%.

For `CCCC(=O)Nc1ccccc1C(=O)O`, the growth is 106%.

Take `O=[N+]([O-])c1ccc(OCCCOc2ccccc2)cc1`: the growth was 104%.

Regarding `CC/C=C\C/C=C/C=C1/C(=O)C=C[C@@H]1C/C=C\CCCC(=O)OC`, the growth is 19.8%.

As for `CCc1oc2ccccc2c1C(=O)c1cc(Br)c(O)c(Br)c1`, the growth was 6.28% (active).

Take `C=C1C(=O)O[C@H]2[C@H]1CC/C(COC(=O)c1ccccc1)=C\CC[C@@]1(C)O[C@@H]21`: the growth is -28.7% (active).

Regarding `COc1ccc2[nH]cc(/C=C3/C(=O)Nc4ccc(Cl)cc43)c2c1`, the growth is -10.9% (active).

Turning to `COC(=O)/C=C1/SC(=Nc2ccc(C(F)(F)F)cc2)N(CCc2c[nH]c3ccc(O)cc23)C1=O`, the growth is 8.44% (active).

As to `O=C(O)c1ccc(NC(=O)c2ccc(-c3cccc([N+](=O)[O-])c3)o2)cc1`, the growth was 99.8%.

Turning to `Brc1ccccc1/C=N/Nc1nc(N/N=C/c2ccccc2Br)nc(N2CCOCC2)n1`, the growth was 90.3%.

With `C=CCn1c(SCC(=O)Nc2ccc(C(=O)/C=C/c3cc(OC)c(OC)c(OC)c3)cc2)nnc1-c1cc(OC)c(OC)c(OC)c1`, the growth was 26.1%.

On to `CCCN1CC(c2ccc(OC)c(OC)c2)=C(c2cn(C(=O)OCC)c3ccccc23)C1=O`, for which the growth is 6.47% (active).

In the case of `CC1CCc2cc(F)cc3c(=O)c(C(=O)O)cn1c23` (stereo not given), the growth was 109%.

For the compound `O=C1Nc2ccccc2/C1=C/c1cn(CCCn2c3ccccc3c(=O)c3ccccc32)c2ccccc12`, the growth was 96.4%.

For the compound `COc1cc(/C=N/N(C)C)ccc1O`, the growth is 95.8%.

For the compound `Nc1cc(Cl)c(S(N)(=O)=O)cc1S(N)(=O)=O`, the growth was 99.3%.

Take `C#Cc1cccc(NC(=O)Nc2cccc(N=C=S)c2)c1`: the growth was 106% [8.25 µM].

Regarding `CC(=O)c1ccc(Nc2nc(NCCO)nc(Nc3ccc(Cl)cc3)n2)cc1`, the growth was 65.7%.

With `COC(=O)c1cc(Cl)cc([N+](=O)[O-])c1O`, the growth was 95.3%.

For `COc1ccc(N2C(=O)c3cc(Cl)ccc3NC2SCc2ccccc2)cc1` (stereo not given), the growth is 98.1%.

Take `N/C(=N\N=C\c1ccc2c(c1)OCO2)N/N=C\c1ccc2c(c1)OCO2`: the growth was 98.9%.

Turning to `CN(C)CCCN1c2ccccc2Sc2ccc(C(F)(F)F)cc21`, the growth is -76.9% (active).

`COc1ccccc1C(OC(C)=O)OC(C)=O`: the growth was 98%.

For the compound `COc1cc(/C=C/c2cc(/C=C/c3ccc(O)c(OC)c3)n(C(=O)Nc3ccc(C)cc3C)n2)ccc1O`, the growth is -30.3% (active).

Source of the values: PubChem BioAssay (NCI).
